# Experimental data from PubChem BioAssay AID463215 (Sanford-Burnham Center for Chemical Genomics, 2010).
# Screen size: about 4,600 compounds; about 2,900 (63%) were called active.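 How the source made its calls: active means inhibition of yeast growth at or above a set limit in either of two replicates at 10 µM; inactive means the rest.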 So high a share suggests a set chosen from earlier hits. The full list was thinned out, with actives kept by preference.
# Assay: growth inhibitors of wild-type TIM10 yeast, confirmation, counter-screen for tim10-1 synthetic lethality project, single concentration, luminescence, S. cerevisiae (AID 463215);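 further: isogenic wild-type TIM10 control yeast grown in succinate dextrose medium; this counterscreen used the strain with wild-type TIM10; 0% = yeast with DMSO and 100% = medium wells lacking yeast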
# Conditions: S. cerevisiae tim10 strain growth, BacTiter-Glo luminescence, 24 h; at 10 µM; active compounds read high
row,SMILES,inhibition
1,COc1cccc(N2C(=O)NC(=O)/C(=C\c3ccc([N+](=O)[O-])s3)C2=O)c1,39.2% (active)
2,C/C(=N/O)c1ccc2ccc3ccccc3c2c1,42.5% (active)
3,Cc1ccc(-c2nc3ccccc3c(=O)n2-c2ccc(Br)cn2)cc1,46.5% (active)
4,O=C1NC(=O)N(c2ccccc2)C(=O)/C1=C/c1ccc([N+](=O)[O-])s1,40% (active)
5,Cc1cc2ccccn2c1C(C[N+](=O)[O-])c1c(F)cccc1Cl (stereo not given),36.1% (active)
